Source: PubChem
Wnt act = activators of Wnt/beta-catenin signaling; activation, % at 9.35 µM; 300,000 compounds, 1.2% hits; Wnt/beta-catenin reporter cell assay, activator, plate reader; AID 743398; in the data active means activation above about 30%, passing the limit was not always enough; inconclusive means no clear call, values can overlap the other calls;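 further: 0% = neutral control wells and 100% = positive control wells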
MLL AF4-AF9 inh = MLL-AF4/AF9 protein interaction inhibition. inhibition, % at 10 µM. AID 651704. AlphaScreen, biotin-AF4 peptide binding to FLAG-AF9. 350,000 compounds, 0.47% hits. P42568;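 active means every replicate reaching a set inhibition limit, whatever the replicate mean, cut at about 25% in these data; inconclusive means mean inhibition reaches that limit but some replicates miss it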;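 further: 0% = plate neutral control median and 100% = total signal loss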
Target sequence (P42568 whole entry, looked up): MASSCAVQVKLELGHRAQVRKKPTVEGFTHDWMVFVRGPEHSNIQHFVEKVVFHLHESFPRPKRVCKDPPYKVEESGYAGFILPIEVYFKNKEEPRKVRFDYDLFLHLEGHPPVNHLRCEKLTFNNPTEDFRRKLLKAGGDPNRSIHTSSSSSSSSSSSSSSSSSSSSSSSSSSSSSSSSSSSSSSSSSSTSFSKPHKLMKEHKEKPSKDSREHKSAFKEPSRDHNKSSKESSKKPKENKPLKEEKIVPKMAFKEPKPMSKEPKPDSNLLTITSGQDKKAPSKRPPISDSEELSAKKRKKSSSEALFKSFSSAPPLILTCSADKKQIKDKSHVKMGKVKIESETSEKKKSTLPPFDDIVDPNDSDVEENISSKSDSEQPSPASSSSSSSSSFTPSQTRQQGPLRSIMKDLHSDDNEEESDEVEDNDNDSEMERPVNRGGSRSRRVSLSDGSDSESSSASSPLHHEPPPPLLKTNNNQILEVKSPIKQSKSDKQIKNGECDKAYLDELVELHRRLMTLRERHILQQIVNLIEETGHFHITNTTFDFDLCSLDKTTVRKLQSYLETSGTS
MITF TRPM1 HTS = increases MITF-driven TRPM1 promoter luciferase signal. activation, % at 12.5 µM. 300,000 compounds, 0.75% hits. SK-MEL-5 TRPM1-promoter luciferase, 24 h; % of positive control, neutral wells = 0;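 active means mean activation of at least 80% with every replicate also reaching 80%; inconclusive means mean reaches 80% but some replicate falls short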;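 further: 0% = neutral control wells and 100% = parthenolide positive control wells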
esBAF inh = SWI/SNF esBAF complex inhibition; reporter increase, % at 12.5 µM; 350,000 compounds, 2% hits; mouse ES cells, Bmi1-luciferase knock-in reporter, 24 h; 100% = twice the neutral-well signal; in the data active means activation above about 40%; inconclusive means no clear call, values can overlap the other calls;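 further: 0% = median of the plate's neutral control wells and 100% = double that signal; a rise in the Bmi1 reporter signal indicates esBAF inhibition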
Ecoli rRNA inh = selective bacterial rRNA inhibition in E. coli | E. coli WT GFP vs humanized-ribosome RFP mutants, fluorescence, 24 h; hits give low values; DMSO median 0, no signal -100 | GFP signal change (wild-type ribosome), % (no concentration beside the values) | 350,000 compounds, 1.6% hits;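 active means significant combined selectivity score with lowered wild-type GFP, culture density cut under 30%, mutant RFP and density less affected; inactive means any of these conditions unmet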
* marks the source's active call; other numbers are inactive results; ? = inconclusive; . = not tested or not shown; ! = a repeat was not active. In the library only some 3.7% were active in any assay of this set; here they are far more common.

SMILES	Wnt act	MLL AF4-AF9 inh	MITF TRPM1 HTS	esBAF inh	Ecoli rRNA inh
CCOC(=O)c1sc(=S)n(C)c1NC(=O)c1ccc(OC)cc1	6	.	.	-8	-21*
COc1ccc(CC(=O)OCC(=O)Nc2ccc3c(c2)OCO3)cc1	0	0	-1	.	2
Cc1nn2c(NCCCn3ccnc3)cc(C(C)C)nc2c1-c1ccccc1	-4	17	6	.	-45*
C=CCc1ccc(OCCOCCOc2cccc3ccc(C)nc23)c(OC)c1	.	.	1	2	.
CCCc1nc2oc3c(NCCN(C)C)ncnc3c2c2c1CCCC2	.	.	.	-10	.
CCOC(=O)c1cnn(CCOC(=O)C(C)(C)C)c1NC(=O)C(C)(C)C	18	.	-6	-5	.
Cc1[nH]c(=O)nc2c1CCC2	-4	-2	3	-14	10
C/C(=N\NC(=O)c1ccccn1)C12CC3CC(CC(C3)C1)C2	2	.	52	49*	.
O=C(Nc1ccc2nc(-c3ccc(Br)o3)[nH]c2c1)c1cccs1	.	.	48	49*	.
Cn1nnc2cc(C(=O)NC3CC3)ccc21	0	.	-2	-4	.
CN1Cc2sc(N)c(C#N)c2CC1(C)C	.	.	3	.	.
O=C(Nc1ccc(CN2CCOCC2)cc1)c1ccccc1F	39*	.	.	26	.
Cc1ccc(OCc2cc(C(=O)N3CCN(C4CCCCC4)CC3)no2)cc1C	11	1	36	55*	-33
COc1ccccc1CNC(=O)c1ccc(S(=O)(=O)N(C)C)cc1	.	.	-3	-9	.
Cc1cc(/C=C2\C(=O)NN(c3ccccc3)C2=O)c(C)n1-c1ccccc1O	13	-4	43	58*	0
O=C(COc1ccc(Cl)cc1Cl)N1CCCCCC1	.	.	.	48*	.
c1ccc(-c2ccc(-c3ccncn3)cc2)cc1	44*	-1	.	.	9
O=C(O)CCCCC1SCC2NC(=O)NC21 (stereo not drawn)	-8	70*	6	5	3
CC1N/C(=C\C(=O)c2ccccc2)N(O)C1(C)C (stereo not drawn)	.	.	42	-15	.
CN(C)c1ccc(C(O)P(=O)(OC2CCCCC2)OC2CCCCC2)cc1 (stereo not drawn)	0	5	.	.	-34*
CC(=O)c1ccc(N2CCN(C(=O)C3CCCN(c4ncnc5c4nc4n5CCCCC4)C3)CC2)cc1 (stereo not drawn)	0	0	4	0	3
c1ccc2c(c1)NCCS2	8	4	-4	.	1
CO[C@@H]1CN(C)C(=O)c2cc(NC(=O)C3CCOCC3)ccc2OC[C@@H](C)N(C(C)=O)C[C@H]1C	.	-2	.	1	1
CN=C1S/C(=C\c2ccc(O)c(Br)c2)C(=O)N1C	9	5	-5	23	-34
O=C1CN(O)C=C2N=c3ccccc3=C2N1c1ccc([N+](=O)[O-])cc1	-2	5	3	1	12
SMILES	Wnt act	MLL AF4-AF9 inh	MITF TRPM1 HTS	esBAF inh	Ecoli rRNA inh
COc1ccc(C2CC(c3ccccc3)=NN2C(=S)Nc2ccccc2)cc1 (stereo not drawn)	3	-3	4	3	14
CC(=O)c1ccc(NC(=O)CSc2nc(=O)cc(N)n2-c2ccccc2)cc1	12	-1	67	63*	3
COc1cc(C)c2sc3ccccc3c(=O)c2c1NCCN(C)C	-3	45*	.	2	-34
Cc1cc2ccc3ccccc3c2cc1CN(C)C	27	.	.	.	-15
Nc1ncn([C@@H]2O[C@H](CO)[C@@H](O)[C@H]2O)c(=O)n1	-11	-2	-77	67*	.
S=C(NCC1CCCO1)N1CCN(c2nc(-c3ccc(Cl)cc3)cs2)CC1 (stereo not drawn)	3	0	-22	-2	-18
O=C(OCc1cc(=O)n2cc(Br)ccc2n1)C1COc2ccccc2O1 (stereo not drawn)	-1	.	-4	0	.
COc1ccccc1C=NNC(=O)c1ccccc1OCCOc1ccccc1	-4	2	-20	-6	-31*
COc1ccc(CC(=O)OCC(=O)c2c[nH]c3ccccc23)cc1	2	-3	-11	1	-23
O=C(CCN1C(=O)c2ccccc2S1(=O)=O)Nc1ccc(F)cc1F	1	-17	-8	1	3
COc1ccc(N2CCN(Cc3nc4scc(-c5cccs5)c4c(=O)[nH]3)CC2)cc1	-1	-1	4	.	-3
CCOC(=O)c1sc(N=NC2=C(O)CCCC2=O)c(C(=O)OCC)c1C	0	4	30	3	-26*
COc1ccc(-c2cc3cc(C(=O)O)ccn3c2C(=O)c2ccccc2)cc1	1	0	.	.	-44
CCSC1=NCCN1S(=O)(=O)c1ccc2ccccc2c1	-2	-9	-12	.	-30*
O=C(NC(Cc1ccccc1)C(=O)N1CCN(S(=O)(=O)c2ccccc2)CC1)c1ccccc1 (stereo not drawn)	2	-3	17	1	13
COc1cc(/C=N/OCC(=O)NC2CCCCC2C)ccc1OCc1ccc(Cl)cc1 (stereo not drawn)	47*	.	42	98*	.
Cc1ccc(C(=O)c2oc3ccccc3c2N)cc1	.	.	32	88*	.
COc1ccc(NC(=O)Nc2ccc3c(c2)C(=O)N([C@H](C)CO)C[C@@H](C)[C@@H](CN(C)Cc2ccc4c(c2)OCO4)OCCCC[C@H](C)O3)cc1	-4	11	.	-7	-34*!
COc1ncccc1-c1nnn(-c2ccccc2)n1	53*	4	.	5	2
CC(/C=C/c1ccccc1)=N\Nc1ccccc1[N+](=O)[O-]	5	-3	42	44*	4
CCCCCCC(c1c(C)n(C)n(-c2ccccc2)c1=O)c1c(C)n(C)n(-c2ccccc2)c1=O	-1	.	.	10	.
Cc1cc(C)n(-c2nc3ccccc3c(=O)n2OCC(=O)OCc2ccccc2)n1	2	.	-14	48*	.
O=C(Nn1cnc2ccccc2c1=O)c1c(F)cccc1F	44*	-2	-9	-6	-3
CCc1ccc(NS(=O)(=O)c2ccc3c(c2)CCN3C(=O)CCC(=O)O)cc1	?	-1	3	-3	-1
N#C/C(=C/c1ccc(OCc2ccc(C(=O)O)cc2)c(Br)c1)c1cccc(F)c1	-1	0	6	-4	-27*
Cc1oc(C(C)(C)C)cc1C(=O)Nc1ccc2c(c1)OCO2	16	.	.	?	-9
Cc1ccccc1OCC(O)Cn1c(Br)nc2c1c(=O)n(C)c(=O)n2C (stereo not drawn)	0	0	-8	5	-6
O=C1c2ccc3c4c(ccc(c24)C(=O)N1NC(=O)C(F)(F)F)CC3	-3	.	-8	.	.
N/C(=N\OC(=O)COc1ccccc1Cl)c1ccccn1	.	.	20	.	.
